Measured values reported in publication PMC4552634, “A New Set of Chemical Starting Points with Plasmodium falciparum Transmission-Blocking Potential for Antimalarial Drug Discovery” (PLoS ONE, 2015).
Screen size: about 13,000 compounds; about 3,200 (25%) showed an effect of 50% or more. The list shows a part of the results.

Test system: P. falciparum stage V gametocytes
Design: BacTiter-Glo ATP luminescence viability of purified stage V gametocytes in 384-well plates, per cent inhibition versus DMSO
Settings: 48 h, 5 µM; inhibitor

SMILES | % Inhibition
O=C(NC(=S)NCc1ccncc1)c1ccccc1 [TCMDC-123842] | -6.445%
N=C(N)c1ccc(-c2cc(-c3cccc(C(=N)N)c3)on2)cc1 [TCMDC-137264] | 7.482%
Cc1nn(-c2ccccc2)c2c1C(c1ccc(C(C)C)cc1)N1C(=N2)N(Cc2ccccc2)c2ccccc21 (stereo not drawn) [TCMDC-123903] | -90.94%
O=C(NC1CCC(CN2CCC(c3c[nH]c4ccccc34)CC2)CC1)NC12CC3CC(CC(C3)C1)C2 (stereo not drawn) [TCMDC-140204] | 96.25%
CCOc1ccccc1C1CCN(CCCCNC(=O)c2ccc(NC(=O)c3ccc(Cl)cc3)cc2)CC1 [TCMDC-138369] | -17.64%
CC(=O)Nc1cccc(NC(=O)CSc2ccc(-c3nc4ccccc4[nH]3)cn2)c1 [TCMDC-123529] | 49.75%
CCCCN1CCN(Cc2cccc(NC(=O)c3ccc(Cl)c(Cl)c3)c2)CC1 [TCMDC-134615] | -27.06%
CCC(CC)(Cc1ccccc1)NC(=O)[C@H](CC(C)C)Nc1ccc(C#N)c2ccccc12 [TCMDC-136625] | -7.489%
COc1c(C2CCN(CCCCNC(=O)c3ccc(NC(=O)c4ccc(C#N)cc4)cc3)CC2)ccc2c1CCCC2 [TCMDC-138664] | 116.8%
CN1CCN(CCCN(Cc2cccc(-c3ccc(CNCCc4ccccc4)cc3)c2)C(=O)Nc2ccccc2)CC1 [TCMDC-140595] | 97.36%
O=C(NCCCCCN1CCC(c2c[nH]c3ccccc23)CC1)c1ccc(-c2ccccc2)nc1 [TCMDC-139157] | -73.03%
O=C(/C=C/c1ccc(Cl)c(Cl)c1)NCCCCCN1CCC(NC(=O)Nc2ccc(OC(F)F)cc2)CC1 [TCMDC-135722] | -13.06%
COCCCNc1sc(S(=O)(=O)c2ccccc2)nc1S(=O)(=O)c1ccc(Cl)cc1 [TCMDC-124764] | -6.212%
CCCCN(CCCC)CCNC(=O)c1cccc(NC(=O)N2CCc3cc(SC)c(C(F)(F)F)cc32)c1 [TCMDC-139012] | -13.47%
CN1CCN(c2nsc3ccc(-c4ccc(OCCN5CCCC5)cc4)cc23)CC1 [TCMDC-133436] | 111.5%
Nc1ccc(-c2nc3c(ccc4ccccc43)[nH]2)cc1 [TCMDC-124395] | 24.31%
COc1ccccc1C1CC(c2ccc(Br)cc2)=NN1C(=O)c1ccccc1 (stereo not drawn) [TCMDC-125622] | 32.36%
COc1cccc(C2CCN(CCN3CCC(NC(=O)c4ccc(-c5ccc(Cl)cc5)cc4)CC3)CC2)c1 [TCMDC-138833] | -13.87%
O=C(NCC(CCN1CCC(c2c[nH]c3ccccc23)CC1)c1ccccc1)Nc1ccc(Cl)c(Cl)c1 (stereo not drawn) [TCMDC-139626] | 1.901%
NCC1CCCN1Cc1ccc(-c2ccc(-c3nc4ccc(F)cc4[nH]3)cc2)cc1 (stereo not drawn) [TCMDC-132994] | 65.53%
N#Cc1ccc(-c2ccc(C(=O)NC3CCN(CCN4CCC(c5cn(CCO)c6ccccc56)CC4)CC3)cc2)cc1 [TCMDC-138858] | -15.2%
CCc1cc(OC)ccc1C1CCN(CCCCNC(=O)c2ccc(NC(=O)c3ccc(Cl)cc3)cc2)CC1 [TCMDC-138360] | -6.372%
Cc1cccc(-c2nc3[nH]c(=O)cc(NC(=O)C(C)C)n3n2)c1 [TCMDC-125001] | -2.254%
O=c1cc(NCCCNCc2cn(S(=O)(=O)c3ccccc3)c3ccccc23)[nH]c2ccccc12 [TCMDC-140361] | 89.9%
Nc1cc2c(C3CCN(CC4CCN(C(=O)/C=C/c5ccc(Cl)c(Cl)c5)CC4)CC3)c[nH]c2cn1 [TCMDC-140133] | 101.5%

SMILES | % Inhibition
NCCNc1ccc([N+](=O)[O-])cc1C(=O)Nc1cccc(Cl)c1 [TCMDC-123690] | 33.32%
Nc1c2c(nc3ccc(NC(=O)c4ccccc4)cc13)CCCC2 [TCMDC-139043] | 28.63%
CCCCC(=O)N(CCOC)Cc1ccc(-c2ccc(CNCCC)cn2)cc1 [TCMDC-141536] | 72.35%
CC(=O)CSC(C=Cc1ccc(N(C)C)cc1)=Nc1ccccc1 [TCMDC-137558] | -4.21%
CCc1cc(Cc2cnc(N)nc2N)cc(CC)c1OC [TCMDC-137697] | -15.83%
Cc1cccc(Cl)c1S(=O)(=O)Nc1cccc(CCN2CCC(N3CCCCC3)CC2)c1 [TCMDC-134063] | 18.66%
O=c1nc(C=Cc2ccc(Br)cc2)oc2ccccc12 [TCMDC-123878] | 22.17%
O=C(Nc1cccc(CN2CCCN(Cc3ccsc3)CC2)c1)c1cc2ccccc2s1 [TCMDC-134612] | -54.77%
Cc1ccccc1C1CCN(C2CCC(NC(=O)/C=C/c3cccc(Cl)c3)CC2)CC1 (stereo not drawn) [TCMDC-133508] | -91.25%
O=S(=O)(c1ccc2cc[nH]c2c1)N1CCC[C@@H]1CCN1CCC(c2c[nH]c3cnccc23)CC1 [TCMDC-141158] | 68.56%
Cn1c(C2CC3CCC(C2)N3CC2CCC(NC(=O)/C=C/c3ccc(Cl)c(Cl)c3)CC2)nc2ccccc21 (stereo not drawn) [TCMDC-140342] | -2.342%
OC(CNc1ccnc(Nc2ccc(Cl)cc2)n1)c1ccccc1C(F)(F)F (stereo not drawn) [TCMDC-136579] | 19.1%
Fc1ccc2nc(-c3cccc(-c4cccc(CN5CCN(c6ccncc6)CC5)c4)c3)[nH]c2c1 [TCMDC-132922] | 104.6%
Cc1ccc(S(=O)(=O)N2CCN(C(=O)c3cc(-c4ccccc4)n[nH]3)CC2)cc1 [TCMDC-124401] | -51.82%
COCC(C)n1c(SCC(=O)Nc2cc(C(F)(F)F)ccc2Cl)nc2ccccc2c1=O (stereo not drawn) [TCMDC-125436] | 2.32%
Cc1ccc(-c2nc(NC(=O)Nc3ccc(C(F)(F)F)cc3)sc2C)cc1Cl [TCMDC-125584] | 10.27%
O=C(Nc1ccc2c(c1)CCN2C1CCN(Cc2ccc(O)cc2)C1)c1ccco1 (stereo not drawn) [TCMDC-135066] | -16.31%
COc1ccc(-c2cc(Nc3nc(-c4cccc(Cl)c4)nc4ccccc34)ccn2)cc1 [TCMDC-138867] | -54.58%
CNC(=O)c1cnc(Nc2ccc(N3CCOCC3)cc2)nc1Nc1cccc(O)c1 [TCMDC-141385] | -8.649%
COc1ccc2nccc([C@@H](O)CNCCCN(C)CCOc3cc(F)cc(F)c3)c2c1 [TCMDC-141051] | 75.1%
COc1cccc(OC)c1OCCCON1C(N)=NC(N)=NC1(C)C [TCMDC-131731] | 5.866%
Cc1nc(-c2ccc3c(c2)CCN(CCC2CCC(NC(=O)c4cc5cccc(Cl)c5[nH]4)CC2)CC3)no1 (stereo not drawn) [TCMDC-140071] | -33.37%
CC(=NO)C1=C(O)C(c2ccccc2)N(c2ccccc2)C1=O (stereo not drawn) [TCMDC-131673] | 13.72%
CCCOc1ccc(-c2nonc2NC(=O)c2cccc(OC)c2)cc1OCCC [TCMDC-124765] | 56.26%
CC(C(=O)Nc1ccc(Br)cc1Br)N1CCN(C(=O)c2ccco2)CC1 (stereo not drawn) [TCMDC-124879] | -7.948%

SMILES | % Inhibition
CC(C)c1ccc(NC(=O)c2ccc(CN3CCCN(Cc4cccc(O)c4)CC3)cc2)cc1 [TCMDC-136419] | -24.98%
O=C(/C=C/c1ccc(Cl)c(Cl)c1)N1CCC(CN2CCC(c3c[nH]c4cc(C(F)(F)F)ccc34)CC2)CC1 [TCMDC-139860] | 22.64%
C[C@@H](Oc1cc(-n2cnc3cc(SCCN4CCN(C)CC4)ccc32)sc1C(N)=O)c1ccccc1Cl [TCMDC-135452] | 29.32%
CN(c1ccc2c(c1)nc(NCc1ccccc1)n2C)c1ccnc(Nc2ccc(CS(C)(=O)=O)cc2)n1 [TCMDC-138740] | 25.8%
Cc1cnc(C(=O)Nc2cccc(-c3ccc(-c4nc5ccc(F)cc5[nH]4)cc3)c2)cn1 [TCMDC-137029] | 23.15%
Nc1c2nc(-c3c(F)cccc3Cl)[nH]c(=O)c2nc(=O)n1-c1ccccc1 [TCMDC-124052] | 4.598%
CCCCCN1CCC(NS(=O)(=O)c2cccc(C(=O)Nc3cccc(C(F)(F)F)c3)c2)C1 (stereo not drawn) [TCMDC-132488] | -38%
CN1CCN(CCCCCCNc2c3ccccc3nc3ccccc23)CC1 [TCMDC-137542] | 98.34%
COc1cc(-n2cnc3cc(-c4ccc(Cl)cc4)sc3c2=O)ccc1OCCN1CCC(c2cccc(NC(C)=O)c2)CC1 [TCMDC-138930] | 71.5%
CN(C)S(=O)(=O)c1ccc(Nc2nc(NCCC3C=NC=N3)nc3cc[nH]c(=O)c23)cc1 (stereo not drawn) [TCMDC-135045] | -6.172%
O=C(Cc1cccc(O)c1)NCC(Cc1ccc(O)cc1)c1ccccc1 (stereo not drawn) [TCMDC-138482] | 7.528%
O=C(Nc1cccc(-c2ccc(-c3nc4ccc(C(F)(F)F)cc4[nH]3)cc2)c1)c1ccoc1 [TCMDC-136848] | -29.98%
CCCCCCCCc1c(C)[nH]c(C)c(I)c1=O [TCMDC-137430] | 48.86%
COc1ccc2ncc(F)c(CCN3CC[C@@H](CNCc4cc5c(cn4)OCS5)C3)c2n1 [TCMDC-135643] | 33.53%
Cc1noc(C)c1-c1ccc2c(Nc3ccc(Cl)cc3)c(C(N)=O)cnc2c1.Cl [TCMDC-136010] | 9.933%
COc1cccc(C(=O)NC(c2ccccc2OC)c2cc(Cl)c3cccnc3c2O)c1 (stereo not drawn) [TCMDC-125612] | 79.98%
COc1ccc(-c2ccc(NC(=O)c3cccc(C#N)c3)cc2)cc1CN1CCCC(C(N)=O)C1 (stereo not drawn) [TCMDC-132533] | 78.38%
Cc1ccccc1C1CCN(C2CCC(NC(=O)c3ccc(-c4ccccn4)s3)CC2)CC1 (stereo not drawn) [TCMDC-134106] | -14.35%
COCCNCc1ccc(-c2ccc(CN(C(=O)NC3CCCCC3)C3CCN(Cc4ccccc4)CC3)cc2)cc1 [TCMDC-140637] | 95.07%
O=C(O)/C=C/c1cccc(F)c1F [TCMDC-124298] | -5.397%
COc1ccc(CN2CCCC(Nc3ccc(F)c(F)c3)C2)c(O)c1 (stereo not drawn) [TCMDC-124607] | 5.364%
OCC1CCN(Cc2ccc(-c3ccc(-c4nc5ccc(C(F)(F)F)cc5[nH]4)cc3)cc2)CC1 [TCMDC-133124] | -13.18%
COc1ccc(CCNC(=O)c2cnc3c(c2)nc(-c2cnc(-c4ccccc4)[nH]2)n3CCc2cnc[nH]2)cc1 [TCMDC-139689] | -21.36%
COc1ccc(CNCc2ccccc2)cc1-c1ccc(OC)c(S(=O)(=O)NCCN2CCCC2)c1 [TCMDC-132250] | 31.04%
Cc1cc(C)c(NC(=O)NC2CCN(CCCCCNC(=O)/C=C/c3ccc(Cl)c(Cl)c3)CC2)c(C)c1 [TCMDC-135717] | -32.07%
